From the supplement of paper PMC10849652
The full data set covers some 8,800 targets. This sample favours those with a hit. About 0.5% of all pairs of compound and target were hits.

Key:
Test in all cases: log2 fold change, soluble protein after heating vs DMSO (PISA); higher = thermal stabilisation; K562 lysate, 10 uM; active = over 0.2 and 3.5 SD of the protein, either way, in both replicates (recomputed)
erlotinib = compound: C#Cc1cccc(Nc2ncnc3cc(OCCOC)c(OCCOC)cc23)c1 [erlotinib]
Procedure, shortened: (§1)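 A 30 min treatment with 10 μM compound was applied to crude K562 extract at 1 mg/mL protein in PBS pH 7.4 with 1 mM MgCl2. Heating for 3 min spanned 48°C-58°C, after which aliquots were pooled, adjusted to 0.5% NP-40 at 4°C and spun at 21,000xg for 90 min. TMTpro 16plex LC-MS/MS of the supernatant, with channel sums equalised, gave values recorded as log-two fold change in thermal stability against solvent controls, from duplicates.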

[1] = compound: C/C(=N\NC(=O)C1=CC(=CC=C1)S(=O)(=O)N2CCOCC2)/C3=C(C=CC(=C3)Cl)O
Procedure, shortened: as §1

[2] = compound: C1=CC(=CC=C1C2=NC3=C(N2)C=C(C=C3)C(=O)N)OC4=CC=C(C=C4)Cl
Procedure, shortened: as §1

[3] = compound: C1=CC2=C(C=CC(=C2)/C=C\3/C(=O)NC(=NCC4=CC=CS4)S3)N=C1
Procedure, shortened: as §1

[4] = compound: C1=CC2=NC=CN=C2C=C1/C=C/3\C(=O)NC(=O)S3
Procedure, shortened: as §1

[5] = compound: C1=CC=C(C=C1)C2=NC(=C(N2)C3=CC=NC=C3)C4=CC(=C(C=C4)Cl)O
Procedure, shortened: as §1

[6] = compound: C1=CC=C2C(=C1)C3=NNC4=CC=CC(=C43)C2=O
Procedure, shortened: as §1

[7] = compound: C1CCN(C1)C(=O)NC2=CC=CC(=C2)NC3=NC=C(C(=N3)NCCC4=CN=CN4)Br
Procedure, shortened: as §1

[8] = compound: C1CN(CCC1(CC2=CC=C(C=C2)Cl)N)C3=NC=NC4=C3C=CN4
Procedure, shortened: as §1

IRAK-1-4 Inhibitor I = compound: C1COCCN1CCN2C3=CC=CC=C3N=C2NC(=O)C4=CC(=CC=C4)[N+](=O)[O-] [IRAK-1-4 Inhibitor I]
Procedure, shortened: as §1

Measured: log2 fold change

PKP3 isoform 2 (UniProt Q9Y446)
inactive: erlotinib 0.063 | [1] -0.011 | [2] 0.042 | [3] 0.009 | [4] 0.006 | [5] -0.011 | [6] -0.02 | [7] -0.011 | [8] -0.013 | IRAK-1-4 Inhibitor I 0.015

PDCD6IP isoform 2 (UniProt Q8WUM4)
Chain of UniProt Q8WUM4 (Q8WUM4 whole entry, looked up): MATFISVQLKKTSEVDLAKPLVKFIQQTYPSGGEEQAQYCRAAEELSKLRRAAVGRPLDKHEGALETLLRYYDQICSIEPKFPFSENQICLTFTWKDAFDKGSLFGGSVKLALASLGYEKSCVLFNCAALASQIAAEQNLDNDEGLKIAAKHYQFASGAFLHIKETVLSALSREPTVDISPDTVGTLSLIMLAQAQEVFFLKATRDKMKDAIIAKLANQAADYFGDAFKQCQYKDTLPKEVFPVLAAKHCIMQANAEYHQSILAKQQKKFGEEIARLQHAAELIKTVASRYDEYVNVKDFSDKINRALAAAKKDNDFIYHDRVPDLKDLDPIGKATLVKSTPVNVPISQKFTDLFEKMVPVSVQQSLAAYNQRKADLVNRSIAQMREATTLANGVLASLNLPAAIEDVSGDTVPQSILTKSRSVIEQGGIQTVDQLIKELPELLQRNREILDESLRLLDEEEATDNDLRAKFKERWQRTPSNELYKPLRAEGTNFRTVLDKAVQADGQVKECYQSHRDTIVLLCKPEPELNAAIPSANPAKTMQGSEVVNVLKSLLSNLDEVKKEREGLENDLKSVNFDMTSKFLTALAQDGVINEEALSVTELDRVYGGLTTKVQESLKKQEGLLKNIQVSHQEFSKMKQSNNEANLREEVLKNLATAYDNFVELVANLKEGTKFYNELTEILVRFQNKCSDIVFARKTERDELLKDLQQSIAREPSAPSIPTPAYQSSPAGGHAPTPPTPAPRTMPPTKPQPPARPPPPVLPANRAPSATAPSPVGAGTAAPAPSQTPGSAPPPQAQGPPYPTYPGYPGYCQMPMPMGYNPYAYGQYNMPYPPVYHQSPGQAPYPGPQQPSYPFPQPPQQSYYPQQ
inactive: erlotinib 0.027 | [1] 0.046 | [2] 0.009 | [3] 0.01 | [4] -0.02 | [5] 0.007 | [6] -0.007 | [7] 0.002 | [8] 0.007 | IRAK-1-4 Inhibitor I -0.002

PTK2B (UniProt Q14289)
inactive: erlotinib 0.024 | [1] -0.012 | [2] 0.001 | [3] -0.012 | [4] -0.053 | [5] 0.027 | [6] 0.066 | [7] 0.067 | [8] -0.068 | IRAK-1-4 Inhibitor I 0.077

PDXDC1 (UniProt Q6P996)
Chain of UniProt Q6P996 (Q6P996 whole entry, looked up): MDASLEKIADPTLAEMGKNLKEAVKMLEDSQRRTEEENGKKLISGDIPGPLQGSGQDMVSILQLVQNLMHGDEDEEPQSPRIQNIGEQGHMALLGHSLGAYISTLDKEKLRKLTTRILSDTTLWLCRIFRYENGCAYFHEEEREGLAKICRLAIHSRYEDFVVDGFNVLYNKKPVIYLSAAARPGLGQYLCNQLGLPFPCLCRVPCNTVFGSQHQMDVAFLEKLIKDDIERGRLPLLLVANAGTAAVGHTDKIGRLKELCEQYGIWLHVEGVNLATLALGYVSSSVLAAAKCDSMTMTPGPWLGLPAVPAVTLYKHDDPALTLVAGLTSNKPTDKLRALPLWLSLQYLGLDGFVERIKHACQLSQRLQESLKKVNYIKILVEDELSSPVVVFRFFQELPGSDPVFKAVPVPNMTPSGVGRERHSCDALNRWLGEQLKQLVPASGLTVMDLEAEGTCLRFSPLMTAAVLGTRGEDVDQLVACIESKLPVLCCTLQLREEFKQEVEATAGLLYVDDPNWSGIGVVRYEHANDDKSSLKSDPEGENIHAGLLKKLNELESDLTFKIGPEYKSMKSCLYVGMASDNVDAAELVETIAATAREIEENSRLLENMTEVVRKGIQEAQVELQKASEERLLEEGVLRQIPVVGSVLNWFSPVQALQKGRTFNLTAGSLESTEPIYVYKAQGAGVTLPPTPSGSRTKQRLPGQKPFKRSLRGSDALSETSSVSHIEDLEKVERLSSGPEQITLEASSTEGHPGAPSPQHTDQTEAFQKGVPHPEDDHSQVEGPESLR
inactive: erlotinib -0.012 | [1] 0.008 | [2] -0.095 | [3] 0.034 | [4] 0.013 | [5] -0.005 | [6] 0.024 | [7] -0.011 | [8] -0.024 | IRAK-1-4 Inhibitor I -0.006

POLR2M (UniProt P0CAP2)
inactive: erlotinib 0.075 | [1] -0.053 | [2] 0.014 | [3] 0.034 | [4] -0.013 | [5] 0.027 | [6] -0.045 | [7] -0.182 | [8] -0.002 | IRAK-1-4 Inhibitor I 0.026

PIP4K2A (UniProt P48426)
inactive: erlotinib -0.04 | [2] 0.032 | [3] 0.001 | [4] 0.225 | [5] 0.135 | [6] 0.105 | [7] 0.103 | [8] -0.006 | IRAK-1-4 Inhibitor I -0.007
active: [1] -0.239

PDS5A (UniProt Q29RF7)
inactive: erlotinib 0.043 | [1] -0.015 | [2] -0.029 | [3] 0.052 | [4] 0.032 | [5] 0.012 | [6] -0.038 | [7] -0.005 | [8] 0.001 | IRAK-1-4 Inhibitor I -0.015

PI4K2B (UniProt Q8TCG2)
inactive: erlotinib 0.023 | [1] 0.035 | [2] -0.041 | [3] -0.089 | [4] -0.002 | [5] -0.047 | [6] 0.009 | [7] -0.07 | [8] 0.136 | IRAK-1-4 Inhibitor I 0.026

PDXK (UniProt O00764)
inactive: erlotinib -0.003 | [1] 0.02 | [2] 0.103 | [3] -0.019 | [4] -0.02 | [5] -0.008 | [6] 0.021 | [7] 0.037 | [8] -0.012 | IRAK-1-4 Inhibitor I 0.018

PRKAR2A (UniProt P13861)
inactive: erlotinib 0.001 | [1] 0.032 | [2] 0.02 | [3] -0.02 | [4] -0.009 | [5] 0 | [6] -0.029 | [8] -0.212 | IRAK-1-4 Inhibitor I -0.06
active: [7] -0.252

PPP3CA isoform 2 (UniProt Q08209)
inactive: erlotinib -0.005 | [1] -0.037 | [2] 0.045 | [3] -0.036 | [4] -0.014 | [5] 0.014 | [6] -0.006 | [7] 0.082 | [8] -0.026 | IRAK-1-4 Inhibitor I -0.01

PRKCB isoform 2 (UniProt P05771)
Chain of UniProt P05771 (P05771 whole entry, looked up): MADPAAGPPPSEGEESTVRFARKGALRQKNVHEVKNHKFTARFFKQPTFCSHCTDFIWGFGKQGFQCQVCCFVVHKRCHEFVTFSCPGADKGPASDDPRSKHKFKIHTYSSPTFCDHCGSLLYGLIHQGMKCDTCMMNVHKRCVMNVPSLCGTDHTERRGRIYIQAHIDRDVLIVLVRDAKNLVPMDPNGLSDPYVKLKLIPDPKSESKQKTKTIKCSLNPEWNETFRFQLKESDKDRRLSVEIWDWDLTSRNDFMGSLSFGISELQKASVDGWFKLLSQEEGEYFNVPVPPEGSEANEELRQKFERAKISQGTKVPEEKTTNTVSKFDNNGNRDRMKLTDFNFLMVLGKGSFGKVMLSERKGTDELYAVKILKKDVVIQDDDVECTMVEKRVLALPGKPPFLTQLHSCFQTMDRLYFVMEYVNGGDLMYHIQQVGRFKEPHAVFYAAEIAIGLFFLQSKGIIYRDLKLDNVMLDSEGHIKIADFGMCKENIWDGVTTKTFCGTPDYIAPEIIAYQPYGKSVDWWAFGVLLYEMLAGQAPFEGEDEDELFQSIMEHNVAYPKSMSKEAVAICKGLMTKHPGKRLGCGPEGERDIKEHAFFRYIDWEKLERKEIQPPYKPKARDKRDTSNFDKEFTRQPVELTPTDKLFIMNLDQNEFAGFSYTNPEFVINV
inactive: erlotinib 0.053 | [1] -0.191 | [2] 0.07 | [3] -0.043 | [4] -0.004 | [5] -0.064 | [6] -0.12 | [7] -0.149 | [8] 0.019 | IRAK-1-4 Inhibitor I -0.02

POLD3 (UniProt Q15054)
inactive: erlotinib 0.015 | [1] 0.002 | [2] -0.006 | [3] -0.003 | [4] -0.048 | [5] 0.01 | [6] -0.048 | [7] -0.058 | [8] -0.012 | IRAK-1-4 Inhibitor I -0.035

PRMT8 (UniProt Q9NR22)
inactive: erlotinib 0.01 | [1] -0.003 | [2] 0.009 | [3] -0.046 | [4] -0.015 | [5] 0.024 | [6] -0.031 | [7] -0.012 | [8] 0.013 | IRAK-1-4 Inhibitor I 0.024

PWP2 (UniProt Q15269)
inactive: erlotinib 0.051 | [1] -0.076 | [2] -0.036 | [3] 0.02 | [4] 0.015 | [5] -0.012 | [6] -0.013 | [7] 0.018 | [8] 0.04 | IRAK-1-4 Inhibitor I -0.027

PCBP3 (UniProt P57721)
inactive: erlotinib 0.005 | [1] 0.028 | [2] 0.021 | [3] -0.031 | [4] 0.02 | [5] 0.02 | [6] 0.029 | [7] -0.003 | [8] 0.021 | IRAK-1-4 Inhibitor I -0.005

PHACTR4 isoform 2 (UniProt Q8IZ21)
Chain of UniProt Q8IZ21 (Q8IZ21 whole entry, looked up): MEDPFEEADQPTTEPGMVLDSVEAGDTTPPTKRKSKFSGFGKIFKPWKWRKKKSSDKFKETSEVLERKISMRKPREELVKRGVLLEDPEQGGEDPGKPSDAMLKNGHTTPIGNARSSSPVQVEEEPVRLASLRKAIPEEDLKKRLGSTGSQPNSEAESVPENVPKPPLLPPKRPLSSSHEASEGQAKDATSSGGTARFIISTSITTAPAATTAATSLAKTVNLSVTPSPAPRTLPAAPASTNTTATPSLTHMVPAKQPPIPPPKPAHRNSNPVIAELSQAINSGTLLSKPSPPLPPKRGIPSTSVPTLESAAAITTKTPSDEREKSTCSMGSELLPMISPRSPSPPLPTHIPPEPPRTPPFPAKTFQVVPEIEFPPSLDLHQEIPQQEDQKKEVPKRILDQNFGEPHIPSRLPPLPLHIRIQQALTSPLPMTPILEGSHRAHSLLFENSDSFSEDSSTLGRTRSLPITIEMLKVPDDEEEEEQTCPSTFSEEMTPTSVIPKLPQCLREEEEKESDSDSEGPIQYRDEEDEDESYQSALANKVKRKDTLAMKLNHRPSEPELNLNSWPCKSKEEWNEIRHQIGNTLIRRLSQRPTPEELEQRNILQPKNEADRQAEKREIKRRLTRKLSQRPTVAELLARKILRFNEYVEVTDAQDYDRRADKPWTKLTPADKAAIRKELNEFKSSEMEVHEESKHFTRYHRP
inactive: erlotinib 0.003 | [1] -0.02 | [2] 0.012 | [3] -0.004 | [4] -0.021 | [5] 0.021 | [6] 0.013 | [7] -0.017 | [8] 0.052 | IRAK-1-4 Inhibitor I 0.011

PYURF (UniProt Q96I23)
inactive: erlotinib -0.019 | [1] 0.113 | [2] 0.117 | [3] 0.056 | [4] 0.087 | [5] -0.09 | [6] -0.108 | [7] 0.035 | [8] 0.07 | IRAK-1-4 Inhibitor I -0.086

POGK (UniProt Q9P215)
inactive: erlotinib 0.052 | [1] 0.053 | [2] 0.034 | [3] -0.059 | [4] -0.023 | [5] 0.104 | [6] -0.03 | [7] 0 | [8] 0.022 | IRAK-1-4 Inhibitor I 0.025

PHKA2 (UniProt P46019)
inactive: erlotinib 0.048 | [1] -0.051 | [2] 0.032 | [3] 0.052 | [4] 0.044 | [5] -0.058 | [6] 0.012 | [7] 0.027 | [8] 0.033 | IRAK-1-4 Inhibitor I 0.03

POLA1 (UniProt P09884)
inactive: erlotinib 0.009 | [1] -0.039 | [2] -0.02 | [3] -0.015 | [4] -0.036 | [5] 0.084 | [6] -0.005 | [7] -0.034 | [8] 0.015 | IRAK-1-4 Inhibitor I -0.003

PPP4R2 (UniProt Q9NY27)
inactive: erlotinib 0.004 | [1] -0.007 | [2] 0.025 | [3] 0.063 | [4] -0.029 | [5] -0.02 | [6] 0.013 | [7] 0.004 | [8] 0.004 | IRAK-1-4 Inhibitor I 0.012

PRKACA (UniProt P17612)
inactive: erlotinib -0.033 | [1] -0.056 | [2] 0.049 | [3] 0.016 | [4] -0.015 | [5] -0.015 | [6] 0.034 | [7] 0.234 | [8] 0.34 | IRAK-1-4 Inhibitor I 0.015

PPP2R5C isoform 5 (UniProt Q13362)
inactive: erlotinib -0.013 | [1] -0.025 | [2] -0.009 | [3] -0.025 | [4] 0.016 | [5] -0.002 | [6] -0.039 | [7] 0.01 | [8] 0.027 | IRAK-1-4 Inhibitor I 0.013

PIK3CB (UniProt P42338)
inactive: erlotinib -0.024 | [1] -0.014 | [2] -0.045 | [3] 0.159 | [4] 0.412 | [5] 0.019 | [6] 0.095 | [7] 0.002 | [8] 0.052 | IRAK-1-4 Inhibitor I 0.037

PPP2R5C isoform 4 (UniProt Q13362)
inactive: erlotinib 0.025 | [1] -0.048 | [2] -0.054 | [3] -0.012 | [4] -0.009 | [5] 0.044 | [6] -0.01 | [7] 0.046 | [8] 0.08 | IRAK-1-4 Inhibitor I 0.002

PCYT1B (UniProt Q9Y5K3)
inactive: erlotinib -0.016 | [1] 0.015 | [2] -0.006 | [3] 0.046 | [4] -0.03 | [5] 0.002 | [6] 0.044 | [7] -0.041 | [8] -0.032 | IRAK-1-4 Inhibitor I -0.023

PEF1 (UniProt Q9UBV8)
inactive: erlotinib -0.01 | [1] 0.012 | [2] -0.014 | [3] -0.001 | [4] -0.039 | [5] -0.012 | [6] -0.021 | [7] -0.016 | [8] 0.056 | IRAK-1-4 Inhibitor I 0.025

PI4KA (UniProt P42356)
Chain of UniProt P42356 (P42356 whole entry, looked up): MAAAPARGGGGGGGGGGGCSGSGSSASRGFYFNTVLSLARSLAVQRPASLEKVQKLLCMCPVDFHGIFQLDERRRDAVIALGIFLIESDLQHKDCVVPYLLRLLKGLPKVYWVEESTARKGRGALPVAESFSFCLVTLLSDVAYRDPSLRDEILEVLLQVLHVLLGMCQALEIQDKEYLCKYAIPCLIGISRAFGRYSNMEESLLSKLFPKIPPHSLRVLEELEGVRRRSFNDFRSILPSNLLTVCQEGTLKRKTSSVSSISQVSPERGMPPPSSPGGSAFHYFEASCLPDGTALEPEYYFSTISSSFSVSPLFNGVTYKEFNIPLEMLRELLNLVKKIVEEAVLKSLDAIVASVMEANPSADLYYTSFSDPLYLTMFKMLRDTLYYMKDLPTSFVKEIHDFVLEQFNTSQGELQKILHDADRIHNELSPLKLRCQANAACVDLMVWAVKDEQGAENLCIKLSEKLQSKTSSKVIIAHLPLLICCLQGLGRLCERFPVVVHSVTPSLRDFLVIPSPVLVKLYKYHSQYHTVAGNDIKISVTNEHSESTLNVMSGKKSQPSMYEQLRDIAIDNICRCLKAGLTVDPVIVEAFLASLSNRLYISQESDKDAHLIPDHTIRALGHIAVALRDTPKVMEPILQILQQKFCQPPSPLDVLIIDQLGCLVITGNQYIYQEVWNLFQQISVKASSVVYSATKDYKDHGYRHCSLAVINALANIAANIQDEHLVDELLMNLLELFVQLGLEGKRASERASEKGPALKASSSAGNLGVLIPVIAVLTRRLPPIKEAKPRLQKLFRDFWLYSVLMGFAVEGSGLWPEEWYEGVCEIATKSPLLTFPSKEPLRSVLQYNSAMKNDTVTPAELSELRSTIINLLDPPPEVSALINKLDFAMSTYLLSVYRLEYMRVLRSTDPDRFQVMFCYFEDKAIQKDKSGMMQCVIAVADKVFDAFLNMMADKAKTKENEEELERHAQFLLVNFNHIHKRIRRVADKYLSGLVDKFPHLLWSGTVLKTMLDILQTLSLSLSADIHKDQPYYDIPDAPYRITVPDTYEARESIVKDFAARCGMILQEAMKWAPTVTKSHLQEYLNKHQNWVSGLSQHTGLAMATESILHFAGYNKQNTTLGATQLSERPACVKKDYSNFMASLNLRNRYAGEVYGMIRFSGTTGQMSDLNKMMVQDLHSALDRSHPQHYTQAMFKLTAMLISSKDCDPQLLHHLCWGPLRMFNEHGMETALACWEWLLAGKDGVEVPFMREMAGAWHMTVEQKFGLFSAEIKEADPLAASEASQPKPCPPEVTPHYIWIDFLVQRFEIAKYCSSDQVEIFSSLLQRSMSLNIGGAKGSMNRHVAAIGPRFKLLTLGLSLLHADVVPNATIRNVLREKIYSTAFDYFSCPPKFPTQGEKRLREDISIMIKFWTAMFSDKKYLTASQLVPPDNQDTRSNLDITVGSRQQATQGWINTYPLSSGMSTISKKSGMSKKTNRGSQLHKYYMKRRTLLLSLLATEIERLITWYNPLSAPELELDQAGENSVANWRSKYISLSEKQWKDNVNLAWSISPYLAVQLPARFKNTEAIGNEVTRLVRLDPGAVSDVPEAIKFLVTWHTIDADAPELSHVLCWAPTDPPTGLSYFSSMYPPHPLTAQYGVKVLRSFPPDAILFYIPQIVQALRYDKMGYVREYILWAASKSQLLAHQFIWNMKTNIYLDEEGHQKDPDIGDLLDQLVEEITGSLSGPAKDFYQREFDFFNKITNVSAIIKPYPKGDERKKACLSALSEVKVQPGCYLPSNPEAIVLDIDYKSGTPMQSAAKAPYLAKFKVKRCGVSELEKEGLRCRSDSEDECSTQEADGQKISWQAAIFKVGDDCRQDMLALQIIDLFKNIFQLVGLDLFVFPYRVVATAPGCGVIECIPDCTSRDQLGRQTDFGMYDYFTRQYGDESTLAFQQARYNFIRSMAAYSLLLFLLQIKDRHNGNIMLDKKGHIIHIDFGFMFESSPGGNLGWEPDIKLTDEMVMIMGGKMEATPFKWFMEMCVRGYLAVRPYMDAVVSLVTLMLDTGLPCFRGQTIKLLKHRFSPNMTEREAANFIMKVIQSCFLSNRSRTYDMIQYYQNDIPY
inactive: erlotinib 0.018 | [1] -0.014 | [2] -0.055 | [3] 0.035 | [4] 0.075 | [5] -0.028 | [6] -0.027 | [7] -0.021 | [8] 0.02 | IRAK-1-4 Inhibitor I -0.003

PUS1 (UniProt Q9Y606)
inactive: erlotinib 0.033 | [1] -0.174 | [2] 0.007 | [3] 0.01 | [4] 0.024 | [5] 0.005 | [6] -0.06 | [7] 0.016 | [8] -0.021 | IRAK-1-4 Inhibitor I 0.004
